Screening data deposited in PubChem by several laboratories.
Sampled rows, rich in hits. Any-hit rate of the full collection: about 4.6%.
V-ATPase pH = regulators of yeast V-ATPase proton pumping, primary screen, pHLuorin cytosolic pH fluorescence | AID 504577, 2011 | S. cerevisiae | actives 0.37% (n = 350,000) | response, % at 10 µM; in the data active means response mostly above about 7.3%, no sharp cut-off; inactive means mostly below about 5.4%; further: actives read high
TIM10 inh = growth inhibitors of isogenic TIM10 control yeast, primary screen, counter-screen for tim10-1 yeast inhibitor project, luminescence, uHTS | AID 463195, 2010 | actives 1.4% (n = 330,000) | S. cerevisiae TIM10 strain growth, BacTiter-Glo luminescence, 24 h | inhibition, % at 10 µM;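 active means inhibition of 40% or more at the single tested concentration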;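 further: wild-type TIM10 isogenic control strain grown at permissive 25 °C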
PfHsp90 set2 = growth inhibition of PfHsp90-expressing yeast, primary screen, antimalarial PfHsp90 inhibitor project, S. cerevisiae, BacTiter-Glo luminescence, single point, set 2. AID 504621, 2011. inhibition, % at 9.4 µM. actives 0.32% (n = 310,000). BacTiter-Glo ATP, 48 h; yeast lacking PDR1 and PDR3 efflux regulators;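 active means every replicate shows inhibition above about 80%, whatever the replicate mean, limit read from the data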;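 further: 0% = DMSO neutral controls and 100% = 20 µM radicicol positive controls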
tim23-1 inh = growth inhibitors of tim23-1 mutant yeast, primary screen, luminescence, uHTS; S. cerevisiae tim23-1 growth, BacTiter-Glo luminescence, 24 h; inhibition, % at 20 µM; actives 1.3% (n = 330,000); AID 463212, 2010;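 active means growth inhibition of the mutant yeast at or above 50%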;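 further: temperature-sensitive mutant grown at 25 °C; plate controls were DMSO-treated mutant yeast for no effect and medium wells lacking yeast for full effect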
tim10-1 inh = growth inhibitors of tim10-1 mutant yeast, primary screen, luminescence, uHTS; actives 2.2% (n = 330,000); S. cerevisiae tim10-1 ts strain growth, BacTiter-Glo, 24 h; inhibition, % at 20 µM;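 active means inhibition of at least 40%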;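 further: mutant grown at 25 °C; 0% = DMSO wells with yeast and 100% = wells holding no yeast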
SKKanGAS inh = S. pyogenes SKKanGAS growth inhibitors in kanamycin, primary screen, streptokinase expression inhibitor project, SKKanGAS strain, BacTiter-Glo luminescence; 6 h; AID 1662, 2009; actives 1.3% (n = 300,000); inhibition, % at 7.5 µM;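 active means mean replicate score, as percent of positive control median, at least 50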;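 further: strain carries kanamycin resistance gene driven by streptokinase promoter and grows in 40 µg/ml kanamycin; loss of luminescence reflects streptokinase promoter inhibition or plain growth inhibition; 0% = median of DMSO wells and 100% = positive control at its reference dose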
tim10-1 conf = growth inhibitors of tim10-1 mutant yeast, confirmation, single concentration, luminescence, S. cerevisiae | actives 56% (n = 7,400) | inhibition, % at 20 µM | shares compounds with tim10-1 inh | S. cerevisiae tim10-1 ts strain growth, BacTiter-Glo, 24 h;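 active means inhibition of yeast growth at or above a set limit in either of two repeat tests at 20 µM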;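 further: tim10-1 mutant grown at permissive 25 °C to find synthetic lethal compounds; 0% = DMSO yeast wells and 100% = medium wells without yeast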
tim10 confirm = growth inhibitors of wild-type TIM10 yeast, confirmation, counter-screen for tim10-1 synthetic lethality project, single concentration, luminescence, S. cerevisiae; shares compounds with TIM10 inh; S. cerevisiae tim10 strain growth, BacTiter-Glo luminescence, 24 h; AID 463215, 2010; actives 63% (n = 4,600); inhibition, % at 10 µM;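 active means inhibition of yeast growth at or above a set limit in either of two replicates at 10 µM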;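 further: this counterscreen used the strain with wild-type TIM10; 0% = yeast with DMSO and 100% = medium wells lacking yeast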
Starred values were filed as active, the others as inactive; . = no result given.

SMILES	V-ATPase pH	TIM10 inh	PfHsp90 set2	tim23-1 inh	tim10-1 inh	SKKanGAS inh	tim10-1 conf	tim10 confirm
CN(C)CCCN=Cc1c(O)n(Cc2ccc3c(c2)OCO3)c(=O)c2ccccc12	.	-10	.	-18	4	3	.	.
COc1ccc(C(=O)Nc2cc(C(=O)c3ccccc3)c(C)oc2=O)cc1	3	60*	117*	45	66*	-3	70*	43*
CC(C)N1C/C(=C/c2ccsc2)C(=O)/C(=C/c2ccsc2)C1	3	46*	4	22	40*	2	28	34*
O=Nc1c(O)n(Cc2ccc(Cl)cc2Cl)c2ccccc12	-4	42*	6	38	52*	12	18	39*
CC1COC(c2cccn2Cc2ccccc2Cl)=N1 (stereo not drawn)	-1	15	-4	-1	17	10	.	.
COc1ccc(Nc2nc(N)nc(C(F)(F)F)n2)c(OC)c1	-2	19	-2	11	18	-4	.	.
COc1cccc(N2CCN(C3CC(=O)N(c4ccc(Cl)c(Cl)c4)C3=O)CC2)c1 (stereo not drawn)	3	41*	-37	4	55*	11	31*	40*
CCCCc1nc2cc(C(=O)NCc3cc(C)n(C)n3)ccc2o1	5	-10	16	10	11	-3	.	.
CC[n+]1ccccc1/C=C1\Sc2ccc(C)cc2N1C	-3	6	6	24	41*	4	12	.
O=C(NCc1cccc(C(F)(F)F)c1)C1CCCN(c2ncccn2)C1 (stereo not drawn)	4	-8	.	4	24	-6	.	.
O=C(Nc1ccc2nc3n(c(=O)c2c1)CCCCC3)c1c(F)ccc([N+](=O)[O-])c1F	0	35	19	50	38	19	.	.
Cc1ccc(C(=O)Nc2sc3c(c2C(=O)O)CCCCC3)o1	-1	23	10	46	41*	20	35*	.
C=C(C)COc1ccc(-c2n[nH]c(C)c2-c2ccc(OC)c(OC)c2)c(O)c1	4	41*	-6	43	44*	21	33*	38*
c1ccc(CN2CCN(c3nc(-c4ccccc4)nc4ccccc34)CC2)cc1	-2	18	-13	9	40	32	.	.
Cc1cccc2sc(N(CCCN(C)C)C(=O)c3ccc(S(=O)(=O)N4CCc5ccccc5C4)cc3)nc12	-1	40*	-30	20	41*	12	16	22
COc1cc2c(cc1NC(=O)Nc1ccc(F)cc1)oc1ccccc12	-1	1	-76	11	10	6	.	.
CC1CC(C)CN(S(=O)(=O)c2ccc3c(c2)CC(=O)N3)C1 (stereo not drawn)	-4	5	-1	8	13	.	.	.
COc1ccc(NC(=O)/C(C#N)=C/c2c(C)nn(-c3ccc(F)cc3)c2Cl)cc1OC	-3	49*	-7	44	51*	-4	45*	42*
CC(C)On1c(SCC(=O)N(C)C)nc2ccccc2c1=O	.	-3	.	24	-16	-3	.	.
CCN(CCNC(=O)C1CCCN(c2ncnc3c2nc2n3CCCCC2)C1)Cc1ccccc1 (stereo not drawn)	2	71*	2	1	2	5	.	1
CCOC(=O)c1cnc2c(ccc3ccccc32)c1NCCCN(C)C	1	81*	-16	46	50*	-5	65*	80*
Cc1ccc(-n2cc(CN3CCC(O)(c4ccccn4)CC3)c(-c3ccc(F)cc3)n2)cc1	14	12	11	10	30	-3	.	.
Cc1ccc2oc(C(=O)N3CCCCCC3)c(C)c2c1	-3	-15	-2	33	8	-4	.	.
CN(c1ccccc1)S(=O)(=O)c1cccc(C(=O)Nc2nn[nH]n2)c1	-8	-11	-17	-5	8	-4	.	.
